Shown are actives, neighbours in structure and some others; about 2.2% of the full set was active somewhere.
TDP-43 yeast inh = qHTS of TDP-43 Inhibitors; TDP-43 expressing yeast growth rescue, BacTiter-Glo, 24 h; Potency, µM (doses to about 46.1 µM), without a hit: top-dose growth rescue (activation), usual class: activators; 1.8% of 410,000 active; AID 652104, 2013; note: % of control where 0% means no effect; nearly all actives have a fitted effect of over 50% in size
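Cell-based yeast growth screen: TDP-43 expression induced in galactose, inoculum OD600=0.02 after raffinose pregrowth to mid-log. Read-out BacTiter-Glo luminescence at 24 hr, 30 deg C; inhibition of toxicity seen as signal increase.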
Abeta yeast res = qHTS for compounds that reverse cellular toxicity of Amyloid beta (A-beta) peptide in yeast: Primary Screen; Potency, µM (titrated, usually from 46.1 µM), most hits filed as activators; yeast expressing A-beta42, growth rescue, OD600, 48 h; response scale: 0% DMSO, 100% iron-clioquinol control; 0.063% of 410,000 active; note: nearly all actives have a fitted effect of over 55% in size
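Growth rescue measured by 600 nm absorbance after 48 h yeast culture at 30 C with compound. Values normalized between DMSO and an equimolar ferric chloride plus clioquinol control.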
aSyn rescue = qHTS of alpha-syn Inhibitors. AID 652106, 2013. Yeast expressing alpha-synuclein, growth rescue, BacTiter-Glo, 24 h. Potency, µM (series often up to 46.1 µM), without a hit: at the highest dose growth rescue (activation), most hits filed as activators. 0.14% of 370,000 active; note: % of control where 0% means no effect; nearly all actives have a fitted effect of over 65% in size
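Screening used galactose-induced yeast with toxic alpha-synuclein levels, exposed to compound for 24 hr at 30 deg C. Cell growth, read with BacTiter-Glo luminescence, gave the measured signal.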
FUS suppressor = qHTS for Suppressors of FUS Proteinopathy: Primary screen using FUS-linked yeast assay. S. cerevisiae FUS-expressing, growth rescue, OD600, 24 h. Potency, µM (titrated, usually from 76.6 µM), usual class: activators. 0.24% of 390,000 active. AID 1347120, 2019;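 note: plate controls were DMSO vehicle for no effect and reference control for full effect; nearly all actives have a fitted effect of over 55% in size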
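Compound concentration series was pinned onto galactose-induced FUS-expressing yeast seeded at OD 0.005. Plates sat 24hr at 30C; absorbance at 600 nm gave growth. DMSO served as background control.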
Mito fusion act = qHTS Assay for Small Molecule Inhibitors of Mitochondrial Division or Activators of Mitochondrial Fusion; S. cerevisiae fusion-defective mutant growth rescue, CellTiterGlo 48 h; Potency, µM (top dose mostly 46.1 µM), for the others: at the highest dose growth rescue (activation), actives largely listed as activators; 0.23% of 320,000 active; note: % of control where 0% means no effect; nearly all actives have a fitted effect of over 45% in size
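S. cerevisiae fusion-defective temperature-sensitive mutants (e.g. fzo1-1, mgm1-5) grown 48 h at 37C in YPEG (ethanol/glycerol non-fermentable) medium with 23 nl compound per well; growth rescue read as CellTiterGlo luminescence.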
An asterisk follows results filed as active; i = inactive; ? = inconclusive; . = no result shown. Calls come from the whole dose curve; as a rule, active = well fitted curve in the direction sought with a large enough effect; inconclusive = small, poorly fitted or top-dose-only effect, or another doubt; inactive = no such curve, though single readings can be large; an effect the other way counts as inactive or inconclusive. Potency is the fitted concentration of half-maximal effect.

SMILES	TDP-43 yeast inh	Abeta yeast res	aSyn rescue	FUS suppressor	Mito fusion act
COc1ccc(C(=O)O)cc1NCc1ccc(C)s1	3.2µM*	i	14%	i	-7%
O=C(C[n+]1cccc2cccc(O)c21)c1ccc2ccccc2c1	.	.	0%	.	.
COc1ccc(N(CC(=O)Nc2cc(C)on2)S(=O)(=O)c2ccc(Cl)cc2)cc1	17%	i	1%	i	-3%
Cc1sc2ncnc(N3CCC(C(=O)Nc4cc(Cl)ccc4Cl)CC3)c2c1C	11µM*	i	-10%	i	?
CCc1ccc(NC(=O)CSc2nccn2-c2ccc(F)cc2)cc1	16µM*	?	.	i	.
O=Cc1ccc(CS)cc1	.	.	1%	.	.
CC1Cc2ccccc2N1C(=O)/C=C/c1cccc(F)c1 (stereo not drawn)	20µM*	i	6%	i	9%
COc1cccc2sc3ccc(C#CC4(O)CCCCC4)cc3c(=O)c12	16µM*	i	-7%	?	-11%
Cc1cccc(Cn2cc(C(=O)Nc3cc(F)ccc3F)ccc2=O)c1	22µM*	?	?	?	.
Cc1cccc(-c2nc(CCNC(=O)Cc3ccccc3)cs2)c1	16µM*	i	.	i	.
O=C1C(Cc2ccccc2)Nc2ncnc(N3CCN(c4ccccc4)CC3)c2N1Cc1ccccc1 (stereo not drawn)	-1%	i	6%	i	14%
COc1ccccc1CC1(C)C(=O)Nc2c(Cl)cccc21 (stereo not drawn)	?	i	?	i	.
COc1ccc(C/C(N)=N/OC(=O)c2cccs2)cc1	16µM*	i	-36%	i	-2%
N#Cc1ccccc1OCC(=O)Nc1ccc2c(c1)OCCCO2	13µM*	i	17%	i	-3%
Cc1ccc(C)c(CN2C(=O)c3ccccc3S(=O)(=O)c3ccc(C(=O)N4CCN(Cc5ccccc5)CC4)cc32)c1	-7%	i	.	i	.
Cc1ccc(Cc2c(-c3ccccc3)nc3c4ccccc4ccn23)cc1	14µM*	i	1%	?	.
CCC(C)[C@H]1COCCS(=O)(=O)N1Cc1ccc(Br)cc1 (stereo partly drawn)	35µM*	i	11%	i	2%
Cc1cccc(N2CCN(C(=O)C3CCN(C(=O)c4cc5sccc5n4C)CC3)CC2C)c1 (stereo not drawn)	20%	?	.	32µM*	.
CC(=O)NCC1COc2ccccc2O1 (stereo not drawn)	18%	i	4%	i	-7%
CC(=O)Nc1cc(-c2ccc(CO)cc2)cn2c(-c3ccc(F)c(Cl)c3)cnc12	21%	i	-8%	i	.
Cn1c2ccccc2c(=O)c2cc(C#CC3=CCCCC3)ccc21	9%	i	15%	?	-11%
Cc1cc(N(CCO)Cc2ccccc2)n2nc(-c3ccc(C(C)(C)C)cc3)nc2n1	?	i	.	i	.
CCc1ccc2nc(N(Cc3cccnc3)C(=O)c3cccs3)sc2c1	32µM*	i	.	i	.
COc1ccccc1NC(=O)c1ccc(-c2ccccc2[N+](=O)[O-])o1	32µM*	i	2%	i	?
Cc1ccc(C)c(N2CCN(C(=O)c3cc4c(=O)n(Cc5ccco5)ccc4nc3C)CC2)c1	-10%	i	.	i	.
SMILES	TDP-43 yeast inh	Abeta yeast res	aSyn rescue	FUS suppressor	Mito fusion act
O=[N+]([O-])c1ccc(Nc2nc(N/N=C/c3cccc(F)c3)nc(N3CCCC3)n2)cc1	?	i	0%	?	16µM*
O=C(O)c1ccc(N/N=C/c2ccc(C(F)(F)F)cc2)cc1	-94%	i	-60%	i	-4%
CC(C)(C)C(=O)Nc1ccccc1C(=O)NCc1cccnc1	4%	i	1%	i	7%
Cc1cc(C)c(Nc2nc3ccccc3n3c(C)nnc23)c(C)c1	15%	i	.	i	.
CC(C)c1ccccc1NC(=S)NCCCn1ccnc1	15%	i	0%	i	1.6µM*
c1ccc2nccnc2c1	.	.	-14%	.	.
CCc1nc(Nc2ccccc2OC)c2oc3ccccc3c2n1	13µM*	i	-2%	i	-2%
COc1ccc(S(=O)(=O)N2CCN(C(=O)c3oc4ccccc4c3C)CC2)cc1	11µM*	i	-15%	?	-2%
O=c1c2c(C(F)(F)F)cc(C(F)(F)F)nc2[nH]n1-c1ccccc1	-23%	i	-14%	i	3%
C(=N\Nc1nncc2ccccc12)/c1ccccc1	22µM*	i	6%	i	-1%
CN(N=O)c1ccc(/C=C2\C=Cc3ccccc32)cc1	.	.	-16%	.	.
CC(=O)c1ccc(S(=O)(=O)N2CCn3cccc3C2c2ccc(C)cc2)cc1 (stereo not drawn)	?	i	.	?	.
COC(=O)c1ccc(Cn2ccc3ccc(-c4ccc5ccn(C(=O)c6ccccc6C)c5c4)cc32)cc1	.	.	.	i	.
Cc1ccc(Nc2c(-c3ccc(C)o3)nc3cnccn23)cc1	22µM*	i	-86%	i	2%
O=C1C(Cl)=C(N2CCC(C(=O)O)CC2)C(=O)c2ccccc21	18µM*	i	-1%	i	-7%
Cc1cccc(NC(=O)C2CCCN(S(=O)(=O)c3c(C)[nH]c(=O)[nH]c3=O)C2)c1C (stereo not drawn)	6%	i	.	i	.
C/C(=N/NC(=O)c1cccnc1)c1cccc(O)c1	.	.	.	i	.
C#CCOCCOCCOCCNc1nc(N2CCN(C(=O)CCCCCCCCCCNC(=O)Cn3cc(C[C@@H](C)O)nn3)CC2)nc(N2CCN(C(=O)CCCCCCCCCCNC(=O)[C@H](CCCN=C(N)N)n3cc(C[C@@H](C)CC)nn3)CC2)n1	-10%	i	-58%	11µM*	-6%
Cc1ccc(NC(=O)Cc2cccs2)cc1Cl	20µM*	i	2%	i	4%
CCc1ccc(N2C(=O)Cc3c2nc(N)c(C#N)c3N)cc1	0%	i	-6%	25µM*	5%
COc1ccc(NC(=O)c2oc3ccccc3c2NC(=O)Cc2ccc(F)cc2)c(OC)c1	1%	i	.	i	.
